Assay results: the supplement of paper PMC5662767
Where a name gives a salt, the structure may show the parent alone.

Tested on: Drosophila S2 cl14 SmoIP sensor cells
Assay: normalized SmoIP GFP fluorescence (untreated unstimulated = 0%, untreated Hh-stimulated = 100%); higher = more Smo activation sensor fluorescence
Conditions: stimulation: Hh conditioned medium (+Hh); compound concentration: 2 uM; 24 h
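Note: flow cytometry read-out as median GFP intensity of gated cells, compounds added 30 min before Hh-conditioned or mock medium, mock-treated cells serving as unstimulated baseline.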

Point of comparison: `CN1CCN(c2cccc(Nc3nc4c(-c5ccc(S(C)(=O)=O)cc5)cccn4n3)c2)CC1`, “normalized SmoIP GFP fluorescence” value 92.1%. Against it:
- O=C(O)COCCN1CCN(C(c2ccccc2)c2ccc(Cl)cc2)CC1 (configuration not stated) [Cetirizine-di-hcl] — lower, 90.4%
- Cc1nc(Nc2ncc(C(=O)Nc3c(C)cccc3Cl)s2)cc(N2CCN(CCO)CC2)n1 [Dasatinib] — higher, 126%
- Cc1cc2c(F)c(Oc3ncnn4cc(OC[C@@H](C)O)c(C)c34)ccc2[nH]1 [Brivanib] — higher, 97.5%
- COc1ncc(-c2ccc3nccc(-c4ccnnc4)c3c2)cc1NS(=O)(=O)c1ccc(F)cc1F — lower, 57.4%
- CC[C@H](C)C(=O)O[C@@H]1C[C@@H](C)C=C2C=C[C@H](C)[C@@H](CC[C@@H]3C[C@@H](O)CC(=O)O3)[C@H]21 [lovastatin-mevacor] — higher, 123%
- CN1CC(=O)N2[C@H](c3ccc4c(c3)OCO4)c3[nH]c4ccccc4c3C[C@@H]2C1=O [Tadalafil(Cialis)] — higher, 94.8%
- CC(/C=C/C(=O)NO)=C\[C@@H](C)C(=O)c1ccc(N(C)C)cc1 [Trichostatin-A] — higher, 276%
- C[C@@]1(C(=O)Nc2ccc(F)nc2)CCCN1c1nc(Nc2cc(C3CC3)n[nH]2)c2cccn2n1 — higher, 230%
- C[N+]1(C)CCC(=C(c2ccccc2)c2ccccc2)CC1 [diphemanil-methylsulfate] — higher, 110%
- O=C(NCCS(=O)(=O)c1ccc(C(F)(F)F)cn1)c1ccc(Cl)cc1 — higher, 120%
- N#Cc1c(Oc2ccc(F)c(NC(=O)Cc3cccc(C(F)(F)F)c3)c2)ccc2nc(NC(=O)C3CC3)sc12 — higher, 126%
- COc1cc(Nc2ncc(F)c(Nc3ccc4c(n3)NC(=O)C(C)(C)O4)n2)cc(OC)c1OC — higher, 112%
- CNC(=O)[C@H](Cc1ccccc1)NC(=O)[C@H](CC(C)C)[C@H](CSc1cccs1)C(=O)NO — higher, 94.8%
- CCN(Cc1ccncc1)C(=O)C(CO)c1ccccc1 (configuration not stated) [tropicamide] — higher, 104%
- CC(=O)[C@H]1CC[C@H]2[C@@H]3CC=C4C[C@@H](O)CC[C@]4(C)[C@H]3CC[C@]12C [pregnenolone] — higher, 116%
- O=C(Nc1cccc(C(F)(F)F)c1)Nc1cc(S(=O)(=O)NC2CC2)ccc1-c1ccsc1 — higher, 111%
- CCCc1nn(C)c2c(=O)[nH]c(-c3cc(S(=O)(=O)N4CCN(C)CC4)ccc3OCC)nc12 [Sildenafil-citrate] — lower, 76.3%
- CC(C)(O)CC(=O)NCCn1ccc2ncnc(Nc3ccc(Oc4cccc(C(F)(F)F)c4)c(Cl)c3)c21 — higher, 116%
- C/C(=N\NC(=S)N1CCC1)c1ccccn1 — higher, 207%
- O=C(Oc1cc(S(=O)(=O)c2ccccc2)ccc1[N+](=O)[O-])c1ccc(Cl)cc1 — higher, 146%
- CC(C)NCC(O)COc1ccc(COCCOC(C)C)cc1 (configuration not stated) [Bisoprolol-Fumarate] — higher, 103%
- NS(=O)(=O)c1ccc(NC(=O)Nc2ccc(F)cc2)cc1 — higher, 101%
- Cc1ccc(Nc2nccc(N(C)c3ccc4c(C)n(C)nc4c3)n2)cc1S(N)(=O)=O [pazopanib] — higher, 107%

Same assay, conditions: stimulation: mock conditioned medium (-Hh); compound concentration: 2 uM; 24 h

Point of comparison: `C/C(=N\NC(=S)N1CCC1)c1ccccn1`, “normalized SmoIP GFP fluorescence” value 30.1%. Against it:
- NC(=O)c1ncn([C@@H]2O[C@H](CO)[C@@H](O)[C@H]2O)c1N [Acadesine] — lower, -15.4%
- CC(C)(C)NC[C@H](O)COc1nsnc1N1CCOCC1 [timolol-maleate] — lower, -1.51%
- Cc1nccn1CC1CCc2c(c3ccccc3n2C)C1=O (configuration not stated) [Ondansetron-hydrochloride] — lower, -2.96%
- N#Cc1ccc2[nH]c(O)c(-c3ccc(CN4CCOCC4)cn3)c2c1 — lower, -4.35%
- C[N+]1(C)[C@@H]2C[C@@H](OC(=O)C(O)(c3cccs3)c3cccs3)C[C@H]1[C@@H]1O[C@@H]12 [Tiotropium-Bromide-hydrate] — lower, 0.334%
- Cc1cccc(CC(=O)N2CCc3c2ccc(-c2cn(C)c4ncnc(N)c24)c3F)n1 — lower, -1.63%
- O=C(CCCCCN1C(=O)c2cccc3cccc(c23)C1=O)NO [scriptaid] — lower, 10.9%
- COC1CCN(C(=O)c2cc(Cc3n[nH]c(=O)c4ccccc34)ccc2F)CC1 — lower, -3.5%
- CC(COc1ccccc1)N(CCCl)Cc1ccccc1 (configuration not stated) [Phenoxybenzamine-hydrochloride] — lower, -12.4%
- O=C(NC1CCOCC1)c1ccc(-c2cc(-c3c[nH]nc3-c3ccccn3)ccn2)cc1 — lower, -1.38%
- Cc1c(-c2ccccc2)oc2c(C(=O)OCCN3CCCCC3)cccc2c1=O [flavoxate-hcl] — lower, 0.474%
- Nc1cc(C(F)(F)F)c(-c2cc(N3CCOCC3)nc(N3CCOCC3)n2)cn1 — lower, -8.9%
- CCCCc1nc(Cl)c(CO)n1Cc1ccc(-c2ccccc2-c2nnn[nH]2)cc1 [losartan-potassium] — lower, -1.56%
- CC(C)N(C[C@H]1O[C@@H](n2cnc3c(N)ncnc32)[C@H](O)[C@@H]1O)[C@H]1C[C@@H](CCc2nc3cc(C(C)(C)C)ccc3[nH]2)C1 — lower, -2.59%
- O=C(O)COCCN1CCN(C(c2ccccc2)c2ccc(Cl)cc2)CC1 (configuration not stated) [Cetirizine-di-hcl] — lower, -7.27%
- Cc1nc(Nc2ncc(C(=O)Nc3c(C)cccc3Cl)s2)cc(N2CCN(CCO)CC2)n1 [Dasatinib] — lower, -3.93%
- Cc1cc2c(F)c(Oc3ncnn4cc(OC[C@@H](C)O)c(C)c34)ccc2[nH]1 [Brivanib] — lower, 0.489%
- COc1ncc(-c2ccc3nccc(-c4ccnnc4)c3c2)cc1NS(=O)(=O)c1ccc(F)cc1F — lower, -10.6%
- CC[C@H](C)C(=O)O[C@@H]1C[C@@H](C)C=C2C=C[C@H](C)[C@@H](CC[C@@H]3C[C@@H](O)CC(=O)O3)[C@H]21 [lovastatin-mevacor] — lower, -14.7%
- CN1CC(=O)N2[C@H](c3ccc4c(c3)OCO4)c3[nH]c4ccccc4c3C[C@@H]2C1=O [Tadalafil(Cialis)] — lower, -0.265%
- CC(/C=C/C(=O)NO)=C\[C@@H](C)C(=O)c1ccc(N(C)C)cc1 [Trichostatin-A] — higher, 77.5%
- C[C@@]1(C(=O)Nc2ccc(F)nc2)CCCN1c1nc(Nc2cc(C3CC3)n[nH]2)c2cccn2n1 — higher, 60.9%
- C[N+]1(C)CCC(=C(c2ccccc2)c2ccccc2)CC1 [diphemanil-methylsulfate] — lower, -3.62%
- O=C(NCCS(=O)(=O)c1ccc(C(F)(F)F)cn1)c1ccc(Cl)cc1 — lower, -14.9%
- N#Cc1c(Oc2ccc(F)c(NC(=O)Cc3cccc(C(F)(F)F)c3)c2)ccc2nc(NC(=O)C3CC3)sc12 — lower, -0.889%
- COc1cc(Nc2ncc(F)c(Nc3ccc4c(n3)NC(=O)C(C)(C)O4)n2)cc(OC)c1OC — lower, -1.11%
- CNC(=O)[C@H](Cc1ccccc1)NC(=O)[C@H](CC(C)C)[C@H](CSc1cccs1)C(=O)NO — lower, -2.48%
- CCN(Cc1ccncc1)C(=O)C(CO)c1ccccc1 (configuration not stated) [tropicamide] — lower, -2.82%
- CC(=O)[C@H]1CC[C@H]2[C@@H]3CC=C4C[C@@H](O)CC[C@]4(C)[C@H]3CC[C@]12C [pregnenolone] — lower, 8.09%
- O=C(Nc1cccc(C(F)(F)F)c1)Nc1cc(S(=O)(=O)NC2CC2)ccc1-c1ccsc1 — lower, -3.05%
- CCCc1nn(C)c2c(=O)[nH]c(-c3cc(S(=O)(=O)N4CCN(C)CC4)ccc3OCC)nc12 [Sildenafil-citrate] — lower, -1.88%
- CC(C)(O)CC(=O)NCCn1ccc2ncnc(Nc3ccc(Oc4cccc(C(F)(F)F)c4)c(Cl)c3)c21 — lower, 3.66%
- O=C(Oc1cc(S(=O)(=O)c2ccccc2)ccc1[N+](=O)[O-])c1ccc(Cl)cc1 — lower, 7.6%
- CC(C)NCC(O)COc1ccc(COCCOC(C)C)cc1 (configuration not stated) [Bisoprolol-Fumarate] — lower, 8.79%
- NS(=O)(=O)c1ccc(NC(=O)Nc2ccc(F)cc2)cc1 — lower, -3.05%
- Cc1ccc(Nc2nccc(N(C)c3ccc4c(C)n(C)nc4c3)n2)cc1S(N)(=O)=O [pazopanib] — lower, 1.95%
- CN1CCN(c2cccc(Nc3nc4c(-c5ccc(S(C)(=O)=O)cc5)cccn4n3)c2)CC1 — lower, -3.39%
